The source of these data is PubChem BioAssay (NCATS).

SMILES strings stand for the structures. Inconclusive results are not listed. Where a call stands in place of a potency, no number is given. Calls of active or inactive are those of the source. Unless noted, calls follow the shape of the full dose curve.

Tested on in one test: not listed separately
The test can be described thus: qHTS for Inhibitors of the Functional Ribonucleoprotein Complex (vRNP) of Lymphocytic Choriomeningitis Arenaviruses (LCMV): Viability assay - alamar blue signal for LCMV Primary Screen (AID 1347085; calls by dose curve; tested in HEK293 reporter line; also: nearly all actives have a fitted effect of over 80% in size; also: potency is read from the fitted curve at half-maximal effect). As to conditions: alamar blue viability counter-screen, LCMV vRNP screen cells; series mostly up to 57.5 µM. Background: In qHTS, concentration-response curves come from the screen itself.
In the case of `COc1cc(C(=O)O[C@@H]2CC3CC[C@]2(C)C3(C)C)ccc1O`, the Potency entry is “inactive”.
As for `CCCCCCCCCCCCCC`, the Potency entry was “inactive”.
With `C=C1C2C[C@H](O)C(C)(C)[C@@]2(O)[C@H](O)C[C@]23C[C@@](C)(O)[C@H](CC[C@H]12)[C@H]3O` (stereo not given in full), the Potency result was “inactive”.
For `ClC1=C(Cl)[C@]2(Cl)[C@@H]3[C@@H](Cl)[C@H]4O[C@H]4[C@@H]3C1(Cl)C2(Cl)Cl`, the Potency result was “inactive”.
Take `COC(=O)c1ccc(OC)cc1`: the Potency entry is “inactive”.
As to `CCC(=O)O[C@]1(C(=O)CO)CC[C@H]2[C@@H]3CCC4=CC(=O)CC[C@]4(C)[C@@H]3CC[C@@]21C`, the Potency entry is “inactive”.
As to `CC(=O)OCC(=O)[C@@]1(O)CC[C@H]2[C@@H]3CCC4=CC(=O)CC[C@]4(C)[C@@H]3C(=O)C[C@@]21C`, the Potency result is “inactive”.
For the compound `Oc1ccc(C=Cc2cc(O)cc(O)c2)cc1`, the Potency result was “inactive”.
As for `CC1=CC(=O)C2=C(C)C[C@@H]3OC(=O)[C@@H](C)[C@H]3C=C12`, the Potency entry is “inactive”.
Take `CC1(C)C[C@H]2C3=CCC4[C@@]5(C)CC[C@H](O)[C@](C)(CO)C5CC[C@@]4(C)[C@]3(C)C[C@H]3O[C@@H]1[C@H](O)[C@]32CO` (stereo not given in full): the Potency result was “inactive”.
Regarding `CCOC(=O)c1cc(=O)[nH]c2ccccc12`, the Potency entry is “inactive”.
Regarding `O=C(/C=C/c1ccccc1)NCCc1cnc[nH]1`, the Potency result is “inactive”.
Take `C=C(CC[C@]12OC(C(=O)O)C(O)(C(=O)O)C(C(=O)O)(O1)C(OC(=O)/C=C/[C@@H](C)C[C@@H](C)CC)C2O)[C@@H](OC(C)=O)[C@H](C)Cc1ccccc1` (stereo not given in full): the Potency result is “inactive”.
Same read-out and setting: as for `CCCCCC/C=C/C=O`, the entry is “inactive”; as for `COC(=O)C(O)C(O)(CCC(C)C)C(=O)OC1C(OC)=CC23CCCN2CCc2cc4c(cc2C13)OCO4` (stereo not given), “inactive”; as for `C=C(CC[C@@H](O)C(C)(C)O)[C@H]1CC[C@]2(C)[C@@H]1CCC1[C@@]3(C)CC[C@H](O)C(C)(C)C3CC[C@]12C` (stereo not given in full), “inactive”.
As to `CC1(C)C[C@H](O)[C@]2(CO)[C@H](O)C[C@]3(C)C(=CCC4[C@@]5(C)CC[C@H](O)C(C)(C)C5CC[C@]43C)[C@@H]2C1` (stereo not given in full), the Potency result was “inactive”.
On to `Nc1nc(Cl)nc2c1ncn2[C@@H]1O[C@H](CO)[C@@H](O)[C@H]1F`, for which the Potency is 243 nM (active).
Regarding `C=CC(=O)c1ccc(CCCCCC)cc1`, the Potency result is “inactive”.
On the same count and under the same terms, for `CC(CCC(=O)O)C1CCC2C3CC(O)C4CC(O)CC[C@]4(C)C3CCC12C` (stereo not given in full) the value was “inactive”; for `C=C(C)[C@@H]1CCC2=CCC[C@@H](C)[C@]2(C)C1`, “inactive”; for `O=C1c2ccccc2C(=O)c2c(O)c(O)cc(O)c21`, “inactive”.
Still for that read-out and setting: for `COC(=O)c1nccc2c1[nH]c1ccccc12` the value was “inactive”.
For `CC(C)CC(=O)[C@@H](O)Cc1ccc(O)cc1`, the Potency entry was “inactive”.
For the compound `CC(C)c1noc(N2CCC(COc3ccc(-c4ccc(S(C)(=O)=O)cc4)nc3)CC2)n1`, the Potency entry is “inactive”.
Regarding `C=C(C)C(COc1c2occc2cc2ccc(=O)oc12)OC(C)(C)C(O)COc1c2occc2cc2ccc(=O)oc12` (stereo not given), the Potency entry was “inactive”.
Turning to `CC(C)=CCCC(C)CCO` (stereo not given), the Potency entry was “inactive”.
Still for that read-out and setting: as for `Nc1nc(Cl)nc2c1ncn2[C@@H]1O[C@H](CO)C(O)[C@H]1O` (stereo not given in full), the entry is “inactive”; as for `CO[C@H]1[C@@H]2C=CO[C@@H](O[C@H]3O[C@@H](CO)[C@H](O)[C@@H](O)[C@@H]3O)[C@@H]2[C@@]2(CO)O[C@@H]12`, “inactive”; as for `COc1c(O)ccc2c1-c1c3c(cc4c1C(C2)N(C)CC4)OCO3` (stereo not given), “inactive”.
With `O=C1CCc2ccccc2O1`, the Potency result was “inactive”.
On the same count and under the same terms, for `OCCc1c[nH]c2ccccc12` the value was “inactive”; for `CC1=CC23C(=O)C(C=C(CO)[C@@H](O)[C@]2(O)[C@H]1O)[C@H]1[C@@H](C[C@H]3C)C1(C)C` (stereo not given in full), “inactive”.
With `COC(=O)c1ccc(=O)c2nc3/c(=C/O)c(O)cc(=O)c3[nH]c12`, the Potency entry was “inactive”.
As to `CCCCCCC(=O)OCC`, the Potency result was “inactive”.
Same read-out and setting: for `O=C(O)C1=CO[C@@H](O[C@@H]2O[C@H](CO)[C@H](O)[C@H](O)[C@H]2O)[C@@H]2C(CO)=CC[C@H]12` the value was “inactive”.
As for `Cc1[nH]c(C=C2C(=O)Nc3ccc(S(=O)(=O)N(C)c4cccc(Cl)c4)cc32)c(C)c1C(=O)N1CCN(C)CC1`, the Potency entry is “inactive”.
The same measure, in the same setting: as for `C[C@H]1CCC2[C@](C)(CO)[C@@H](O)CC[C@]2(C)[C@@]12CCC(CO)(CCO)O2` (stereo not given in full), the entry is “inactive”; as for `O=C(O)CC(=O)Nc1ccccc1C(=O)O`, “inactive”; as for `Cn1cc(C=C2C(=O)Nc3cccnc32)c2ccccc21`, “inactive”.

For another test, the target named is Nucleoprotein (Lymphocytic choriomeningitis virus (strain Armstrong)) (UniProt P09992). The test can be described thus: qHTS for Inhibitors of the Functional Ribonucleoprotein Complex (vRNP) of Lymphocytic Choriomeningitis Arenaviruses (LCMV): LCMV Primary Screen - GLuc reporter signal (AID 1347086). Also: nearly all actives have a fitted effect of over 70% in size. As to conditions: LCMV minigenome vRNP cell assay, Gaussia luciferase reporter; series mostly up to 57.5 µM.
Chain of Nucleoprotein (Lymphocytic choriomeningitis virus (strain Armstrong)) (P09992 whole entry, looked up): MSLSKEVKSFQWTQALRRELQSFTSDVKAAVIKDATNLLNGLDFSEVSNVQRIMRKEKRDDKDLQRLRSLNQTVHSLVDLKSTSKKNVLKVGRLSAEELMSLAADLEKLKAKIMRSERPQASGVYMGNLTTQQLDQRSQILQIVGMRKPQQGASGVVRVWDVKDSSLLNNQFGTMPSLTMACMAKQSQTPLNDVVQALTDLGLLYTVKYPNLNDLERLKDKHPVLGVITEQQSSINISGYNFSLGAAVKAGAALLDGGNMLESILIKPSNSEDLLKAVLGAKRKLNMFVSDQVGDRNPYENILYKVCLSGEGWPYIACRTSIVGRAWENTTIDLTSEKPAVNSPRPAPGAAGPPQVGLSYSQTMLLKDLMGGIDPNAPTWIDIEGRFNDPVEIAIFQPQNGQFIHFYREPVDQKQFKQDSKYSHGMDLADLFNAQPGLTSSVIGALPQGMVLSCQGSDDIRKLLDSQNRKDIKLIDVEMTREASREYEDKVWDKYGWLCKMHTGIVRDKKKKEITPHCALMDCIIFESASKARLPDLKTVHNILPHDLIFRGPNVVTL
Consider `COc1cc(C(=O)O[C@@H]2CC3CC[C@]2(C)C3(C)C)ccc1O`, for which the Potency result is “inactive”.
On to `CCCCCCCCCCCCCC`, for which the Potency result is “inactive”.
Consider `C=C1C2C[C@H](O)C(C)(C)[C@@]2(O)[C@H](O)C[C@]23C[C@@](C)(O)[C@H](CC[C@H]12)[C@H]3O` (stereo not given in full), for which the Potency entry is “inactive”.
Turning to `ClC1=C(Cl)[C@]2(Cl)[C@@H]3[C@@H](Cl)[C@H]4O[C@H]4[C@@H]3C1(Cl)C2(Cl)Cl`, the Potency result is “inactive”.
Regarding `COC(=O)c1ccc(OC)cc1`, the Potency entry was “inactive”.
Regarding `CCC(=O)O[C@]1(C(=O)CO)CC[C@H]2[C@@H]3CCC4=CC(=O)CC[C@]4(C)[C@@H]3CC[C@@]21C`, the Potency entry is “inactive”.
Still for that read-out and setting: as for `CC(=O)OCC(=O)[C@@]1(O)CC[C@H]2[C@@H]3CCC4=CC(=O)CC[C@]4(C)[C@@H]3C(=O)C[C@@]21C`, the entry is “inactive”.
For `Oc1ccc(C=Cc2cc(O)cc(O)c2)cc1`, the Potency entry is “inactive”.
`CC1=CC(=O)C2=C(C)C[C@@H]3OC(=O)[C@@H](C)[C@H]3C=C12`: the Potency result was “inactive”.
With `CC1(C)C[C@H]2C3=CCC4[C@@]5(C)CC[C@H](O)[C@](C)(CO)C5CC[C@@]4(C)[C@]3(C)C[C@H]3O[C@@H]1[C@H](O)[C@]32CO` (stereo not given in full), the Potency entry is “inactive”.
The same measure, in the same setting: for `CCOC(=O)c1cc(=O)[nH]c2ccccc12` the value was “inactive”; for `O=C(/C=C/c1ccccc1)NCCc1cnc[nH]1`, “inactive”; for `C=C(CC[C@]12OC(C(=O)O)C(O)(C(=O)O)C(C(=O)O)(O1)C(OC(=O)/C=C/[C@@H](C)C[C@@H](C)CC)C2O)[C@@H](OC(C)=O)[C@H](C)Cc1ccccc1` (stereo not given in full), “inactive”.
Still for that read-out and setting: as for `CCCCCC/C=C/C=O`, the entry is “inactive”; as for `COC(=O)C(O)C(O)(CCC(C)C)C(=O)OC1C(OC)=CC23CCCN2CCc2cc4c(cc2C13)OCO4` (stereo not given), “inactive”.
Consider `C=C(CC[C@@H](O)C(C)(C)O)[C@H]1CC[C@]2(C)[C@@H]1CCC1[C@@]3(C)CC[C@H](O)C(C)(C)C3CC[C@]12C` (stereo not given in full), for which the Potency entry is “inactive”.
For `CC1(C)C[C@H](O)[C@]2(CO)[C@H](O)C[C@]3(C)C(=CCC4[C@@]5(C)CC[C@H](O)C(C)(C)C5CC[C@]43C)[C@@H]2C1` (stereo not given in full), the Potency entry was “inactive”.
For the compound `Nc1nc(Cl)nc2c1ncn2[C@@H]1O[C@H](CO)[C@@H](O)[C@H]1F`, the Potency entry is “inactive”.
Consider `C=CC(=O)c1ccc(CCCCCC)cc1`, for which the Potency result was “inactive”.
The same measure, in the same setting: for `CC(CCC(=O)O)C1CCC2C3CC(O)C4CC(O)CC[C@]4(C)C3CCC12C` (stereo not given in full) the value was “inactive”; for `C=C(C)[C@@H]1CCC2=CCC[C@@H](C)[C@]2(C)C1`, “inactive”.
`O=C1c2ccccc2C(=O)c2c(O)c(O)cc(O)c21`: the Potency result was “inactive”.
For `COC(=O)c1nccc2c1[nH]c1ccccc12`, the Potency result is “inactive”.
On to `CC(C)CC(=O)[C@@H](O)Cc1ccc(O)cc1`, for which the Potency entry is “inactive”.
Take `CC(C)c1noc(N2CCC(COc3ccc(-c4ccc(S(C)(=O)=O)cc4)nc3)CC2)n1`: the Potency entry was “inactive”.
With `C=C(C)C(COc1c2occc2cc2ccc(=O)oc12)OC(C)(C)C(O)COc1c2occc2cc2ccc(=O)oc12` (stereo not given), the Potency entry was “inactive”.
Regarding `CC(C)=CCCC(C)CCO` (stereo not given), the Potency entry is “inactive”.
`Nc1nc(Cl)nc2c1ncn2[C@@H]1O[C@H](CO)C(O)[C@H]1O` (stereo not given in full): the Potency entry was “inactive”.
Still for that read-out and setting: for `CO[C@H]1[C@@H]2C=CO[C@@H](O[C@H]3O[C@@H](CO)[C@H](O)[C@@H](O)[C@@H]3O)[C@@H]2[C@@]2(CO)O[C@@H]12` the value was “inactive”; for `COc1c(O)ccc2c1-c1c3c(cc4c1C(C2)N(C)CC4)OCO3` (stereo not given), “inactive”.
For the compound `O=C1CCc2ccccc2O1`, the Potency entry is “inactive”.
For `OCCc1c[nH]c2ccccc12`, the Potency entry is “inactive”.
In the case of `CC1=CC23C(=O)C(C=C(CO)[C@@H](O)[C@]2(O)[C@H]1O)[C@H]1[C@@H](C[C@H]3C)C1(C)C` (stereo not given in full), the Potency result is “inactive”.
Consider `COC(=O)c1ccc(=O)c2nc3/c(=C/O)c(O)cc(=O)c3[nH]c12`, for which the Potency entry was “inactive”.
Same read-out and setting: as for `CCCCCCC(=O)OCC`, the entry is “inactive”.
`O=C(O)C1=CO[C@@H](O[C@@H]2O[C@H](CO)[C@H](O)[C@H](O)[C@H]2O)[C@@H]2C(CO)=CC[C@H]12`: the Potency result was “inactive”.
As for `Cc1[nH]c(C=C2C(=O)Nc3ccc(S(=O)(=O)N(C)c4cccc(Cl)c4)cc32)c(C)c1C(=O)N1CCN(C)CC1`, the Potency entry is “inactive”.
For `C[C@H]1CCC2[C@](C)(CO)[C@@H](O)CC[C@]2(C)[C@@]12CCC(CO)(CCO)O2` (stereo not given in full), the Potency entry is “inactive”.
Take `O=C(O)CC(=O)Nc1ccccc1C(=O)O`: the Potency entry is “inactive”.
On to `Cn1cc(C=C2C(=O)Nc3cccnc32)c2ccccc21`, for which the Potency entry was “inactive”.
